Source: PubChem BioAssay AID624138 (Broad Institute, 2012)
In all, about 17,000 compounds went through this assay and about 35 (0.2%) were called active.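 How the source made its calls: active means compounds whose four printed spots each show fluorescence over background unusually high for their array block, chance value under 7%; inactive means the rest.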 The list comes from a sample in which actives are over-represented; it also holds similar structures and randomly drawn compounds.

The compounds below were run against Signal transducer and activator of transcription 3 (Homo sapiens) (UniProt P40763) (assay: STAT3 binders, primary screen, biochemical, small molecule microarray, single point, set 2 (AID 624138)). Settings: His-STAT3 binding, anti-His fluorescence.
Signal transducer and activator of transcription 3 (Homo sapiens), sequence (P40763 whole entry, looked up): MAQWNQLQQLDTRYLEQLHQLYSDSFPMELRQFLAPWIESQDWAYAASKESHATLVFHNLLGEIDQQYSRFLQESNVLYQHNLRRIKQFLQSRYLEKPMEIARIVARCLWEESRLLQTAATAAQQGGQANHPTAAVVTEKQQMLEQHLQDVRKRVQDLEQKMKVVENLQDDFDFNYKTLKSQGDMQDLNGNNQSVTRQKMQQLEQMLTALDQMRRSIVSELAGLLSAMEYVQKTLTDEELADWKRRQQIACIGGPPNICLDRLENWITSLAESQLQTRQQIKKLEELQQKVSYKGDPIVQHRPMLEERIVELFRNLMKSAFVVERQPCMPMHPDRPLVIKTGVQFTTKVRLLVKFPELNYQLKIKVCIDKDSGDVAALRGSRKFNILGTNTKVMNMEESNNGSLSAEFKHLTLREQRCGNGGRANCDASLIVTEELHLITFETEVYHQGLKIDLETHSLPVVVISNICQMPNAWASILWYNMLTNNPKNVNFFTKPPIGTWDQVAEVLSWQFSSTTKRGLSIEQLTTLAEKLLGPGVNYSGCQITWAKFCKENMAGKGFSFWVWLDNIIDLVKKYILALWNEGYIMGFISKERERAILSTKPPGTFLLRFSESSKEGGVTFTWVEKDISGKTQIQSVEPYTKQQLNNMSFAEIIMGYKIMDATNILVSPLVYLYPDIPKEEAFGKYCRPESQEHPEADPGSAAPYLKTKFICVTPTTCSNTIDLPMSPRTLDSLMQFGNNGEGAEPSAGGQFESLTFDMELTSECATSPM

outcome, active:
C[C@H](CO)N1C[C@H](C)[C@H](CN(C)C(=O)CCC(F)(F)F)OCCCC[C@H](C)Oc2ccc(NS(C)(=O)=O)cc2C1=O

outcome, inactive:
CC(C)NC(=O)N(C)C[C@H]1OCCCC[C@@H](C)Oc2ccc(NC(=O)Nc3cccc4ccccc34)cc2C(=O)N([C@H](C)CO)C[C@@H]1C, CC(C)C(NS(=O)(=O)c1ccc(-c2ccc(Br)cc2)cc1)C(=O)O (stereo unspecified), CCO[C@@H]1OC(C(=O)N2CCOCC2)=C[C@H](C)[C@H]1CCCO, Cc1noc(C)c1NC(=O)Nc1cccc2c1O[C@H](CN(C)C(=O)Nc1c(C)noc1C)[C@@H](C)CN([C@@H](C)CO)C2=O, C[C@@H]1CN([C@H](C)CO)C(=O)Cc2cc(NC(=O)CCCN(C)C)ccc2O[C@@H]1CN(C)S(=O)(=O)c1cccs1, CNC[C@@H]1Oc2c(NC(=O)Nc3ccccc3)cccc2C(=O)N([C@@H](C)CO)C[C@@H]1C, C[C@H]1CN([C@@H](C)CO)C(=O)Cc2cc(NC(=O)C3CC3)ccc2O[C@@H]1CN(C)S(=O)(=O)c1cccs1, C[C@@H]1CCCCO[C@H](CN(C)C(=O)C2CCCCC2)[C@@H](C)CN([C@@H](C)CO)C(=O)c2cc(NC(=O)Nc3ccccc3)ccc2O1, OC[C@H]1O[C@@H](OCc2ccccc2)[C@H](O[C@@H]2OC[C@](O)(CO)[C@H]2O)[C@@H](O)[C@@H]1O, Cc1noc(C)c1NC(=O)Nc1ccc2c(c1)C(=O)N([C@@H](C)CO)C[C@H](C)[C@@H](CN(C)C(=O)C1CCCCC1)OCCCC[C@@H](C)O2, COC(=O)CCCCCCC(=O)Nc1ccc(C2OC(CSc3nc(-c4ccccc4)c(-c4ccccc4)o3)CC(c3ccc([N+](=O)[O-])cc3)O2)cc1 (stereo unspecified), C[C@@H]1CCCCO[C@H](CN(C)C(=O)Nc2ccc3c(c2)OCO3)[C@@H](C)CN([C@@H](C)CO)C(=O)c2cc(NC(=O)CCC(F)(F)F)ccc2O1, COc1ccc(S(=O)(=O)N(C)C[C@@H]2Oc3c(NS(=O)(=O)c4ccccc4)cccc3C(=O)N([C@@H](C)CO)C[C@@H]2C)cc1, COc1cccc(-c2cc(C(F)(F)F)n3nc(C(=O)NCc4ccccn4)cc3n2)c1, C[C@@H]1CN([C@H](C)CO)C(=O)CCCn2cc(nn2)CO[C@@H]1CN(C)C(=O)Nc1ccc2c(c1)OCO2, CCOC(=O)c1ccc(COC(=O)c2cc(=O)[nH]c3ccccc23)o1, C[C@H](CO)N1C[C@H](C)[C@H](CN(C)Cc2ccc(C(=O)O)cc2)Oc2c(NC(=O)C3CCOCC3)cccc2C1=O, Cn1c(Cc2csc(N)n2)nnc1SC/C=C/c1ccccc1, Cc1noc(C)c1NC(=O)N(C)C[C@@H]1Oc2ccc(NC(=O)Nc3ccc4c(c3)OCO4)cc2CC(=O)N([C@H](C)CO)C[C@H]1C, Cc1ccc(-n2c(SCC(=O)c3ccccc3)nnc2-c2ccncc2)cc1C, CC(C)NC(=O)Nc1ccc2c(c1)CC(=O)N([C@@H](C)CO)C[C@@H](C)[C@H](CN(C)Cc1ccc(C(F)(F)F)cc1)O2, C[C@@H]1CCCCO[C@@H](CN(C)Cc2ccncc2)[C@H](C)CN([C@@H](C)CO)C(=O)c2cc(N(C)C)ccc2O1, C[C@H]1CN([C@@H](C)CO)C(=O)Cc2cc(NC(=O)Nc3cccc4ccccc34)ccc2O[C@H]1CN(C)CC1CC1, C[C@H]1CN([C@@H](C)CO)C(=O)c2cc(NS(=O)(=O)c3cn(C)cn3)ccc2O[C@H]1CN(C)CC1CCCCC1, Cc1ccc(NC(=O)CSc2ncn[nH]2)c(C)c1, C=C1CCCC(C)(C(=O)OC)C1CC/C(C)=C/CCC1=CC(=O)OC1 (stereo unspecified), Cc1noc(C)c1NC(=O)Nc1ccc2c(c1)CC(=O)N([C@H](C)CO)C[C@H](C)[C@H](CN(C)C(=O)NC(C)C)O2, C[C@H](CO)N1C[C@H](C)[C@H](CN(C)C(=O)Nc2ccccc2)Oc2ccc(NC(=O)CCN3CCOCC3)cc2CC1=O, NC(=O)CSc1nnc(-c2ccccc2F)n1-c1ccccc1, C[C@H](CO)N1C[C@H](C)[C@H](CN(C)S(=O)(=O)c2ccc(F)cc2)Oc2ncc(-c3ccc(F)cc3)cc2C1=O, O=C1C[C@@](C(=O)NCC(F)(F)F)(c2ccc([N+](=O)[O-])cc2)[C@@H](c2ccc(CO)cc2I)N1C1CCCCC1, CC(C)(O)C(O)COc1c2occc2cc2ccc(=O)oc12 (stereo unspecified), O=C(NCc1ccccc1)C1=C[C@H](C2CC2)C[C@H](OCc2ccc(CO)cc2)O1, C[C@@H]1CN([C@@H](C)CO)C(=O)CCCn2nncc2CO[C@@H]1CN(C)Cc1ccccc1, C[C@@H]1CCCCO[C@H](CN(C)C(=O)Nc2ccccc2)[C@H](C)CN([C@H](C)CO)C(=O)c2cc(N(C)C)ccc2O1, COc1ccc(OC)c(NC(=O)c2cnn(-c3ccccc3Cl)c2NC(=O)c2ccco2)c1, COc1ccc(-c2cnc3c(-c4ccsc4)cnn3c2)cc1, C[C@@H]1CN([C@@H](C)CO)C(=O)CCCn2cc(nn2)CO[C@H]1CN(C)Cc1cccc2c1OCCCO2, Cc1nnc(SCc2cc(=O)[nH]c(N3CCN(Cc4ccccc4)CC3)n2)s1, O=C(Nc1cccc(OCC(=O)N2CCOCC2)c1)C1CCCCC1, C[C@H]1CN([C@@H](C)CO)C(=O)CCCn2nncc2CO[C@H]1CN(C)Cc1ccccc1, C[C@H](CO)N1C[C@H](C)[C@@H](CN(C)S(=O)(=O)c2cn(C)cn2)Oc2ccc(NS(=O)(=O)c3cn(C)cn3)cc2C1=O, O=C(NC1CC1)C1=C[C@H](c2coc3ccccc3c2=O)C[C@H](OCCCCO)O1, CCCN(C)C[C@@H]1Oc2ncc(C#Cc3ccccc3)cc2C(=O)N([C@H](C)CO)C[C@@H]1C, COC(=O)c1c(NC(=O)c2cc(-c3ccccn3)nc3c(C)cc(C)cc23)sc(C)c1C
